Reference: paper PMC5540273 (PLoS ONE, 2017)

How the values were obtained:
[1] = system: PRKCH
[2] = system: PRKCI
[3] = system: PRKD1
[4] = system: PRKD2
[5] = system: PRKD3
[6] = system: T1, PRKR
T1 construct: gene EIF2AK2

[7] = system: PRKX
[8] = system: RIOK1
[9] = system: RIOK3
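Note: kd values determined as follow-up on hits from a single-replicate KINOMEscan panel screen.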

Question: How did the Kd [1] turn out when CCC(=O)c1c(-c2ccccc2)c2cc(Cl)ccc2c(=O)n1Cc1cc(S(C)(=O)=O)n(CC(N)=O)n1 was run?
Answer: The Kd was greater than 10000 nM.

Question: With COc1cccc(C2=C(Nc3cccc(C(=O)O)c3)C(=O)NC2=O)c1 [SB-390770] as the compound, how does the Kd [2] read?
Answer: The Kd was greater than 10000 nM.

Question: What does the source list for Cc1cccc(-c2nc(Nc3ccc4c(cnn4C)c3)c3ccccc3n2)n1 [GW876731]?
Answer: Kd [3]: 7.2 nM; Kd [4]: 12 nM; Kd [5]: 13 nM

Question: Which results are given for Cc1cc(Nc2nc(-c3cccc(C)n3)nc3ccccc23)ccn1 [GW872411]?
Answer: Kd [3]: 6.1 nM; Kd [4]: 9.4 nM

Question: How did the Kd [6] turn out when O=C1NC(=O)C(c2ccccc2)=C1Nc1cccc(O)c1 [SB-390534] was run?
Answer: The Kd was greater than 10000 nM.

Question: How did the Kd [7] turn out when C[C@@H]1CC[C@H](C(=O)NC2CCCCC2)CN1c1cc(-c2ccc3c(N)n[nH]c3c2)nc(N)n1 [GSK2291363] was run?
Answer: Its Kd is 460 nM.

Question: And the Kd [8]?
Answer: The Kd was 210 nM.

Question: And the Kd [9]?
Answer: The Kd was 150 nM.

Question: For Cc1ccc(Oc2ccc(Nc3ncnc4cc[nH]c34)cc2C)cn1, which Kd [8] is on record?
Answer: The Kd was greater than 10000 nM.
